In the library only some 3.2% were active in any assay of this set; here they are far more common.
VACV mCherry inh = inhibitors of vaccinia virus infection (mCherry reporter signal); Vaccinia virus mCherry reporter infection, fluorescence; Potency, µM (series often up to 36.5 µM), usual class: inhibitors; 310,000 compounds, 0.63% hits; AID 720579; calls by dose curve; tested in A549 cells; further: nearly all actives have a fitted effect of over 35% in size
LASV entry inh = Lassa virus entry inhibition | Lassa virus pseudotype entry inhibition, cell reporter | Potency, µM (series often up to 37.9 µM), actives largely listed as inhibitors | 300,000 compounds, 1.2% hits | AID 540256; calls by dose curve; tested in HEK293 cells; further: nearly all actives have a fitted effect of over 50% in size
VACV Venus inh = inhibitors of vaccinia virus (Venus reporter); Vaccinia virus Venus reporter expression, fluorescence; Potency, µM (titrated, usually from 36.5 µM), usual class: inhibitors; 330,000 compounds, 0.46% hits; calls by dose curve; tested in A549 cells; further: nearly all actives have a fitted effect of over 30% in size
MARV entry inh = Marburg virus entry inhibition; Marburg virus pseudotyped entry inhibition, cell reporter; Potency, µM (top dose mostly 37.8 µM), actives largely listed as inhibitors; 300,000 compounds, 1.8% hits; AID 540276; calls by dose curve; tested in HEK293 cells
FMDV inh = antivirals against foot and mouth disease virus; FMDV antiviral cell-based qHTS; Potency, µM (highest dose often 57.9 µM), hits mostly inhibitors; 410,000 compounds, 1.2% hits; calls by dose curve; tested in HEK293T cells; further: read-out not given here; nearly all actives have a fitted effect of over 45% in size
Large screens that a line does not name were inactive.

O=C(Nc1ccccc1)c1cc(C2CCCN(C(=O)C3CC3)C2)on1 (configuration not stated)	none (no result: LASV entry inh, MARV entry inh)
Cc1oc(-c2ccccc2NC(=O)C2CCC2)nc1CNC(=O)c1c(F)ccc(F)c1F	none (no result: LASV entry inh, MARV entry inh)
O=C(NC1CCCCC1)C(c1ccc2ncccc2c1)N(Cc1ccccc1)C(=O)c1cccs1 (configuration not stated)	MARV entry inh 5.8µM (no result: FMDV inh)
COc1cc(OC)c(OC)cc1CN1CCN(Cc2ccc(SC)cc2)CC1	LASV entry inh inconclusive, MARV entry inh 7.3µM (no result: VACV mCherry inh, VACV Venus inh)
Nc1nonc1-n1nnc(C(=O)N/N=C/c2ccccn2)c1-c1ccccc1	VACV mCherry inh inconclusive, MARV entry inh inconclusive
Cc1ccc(-c2nc(NC(=O)c3nn(C)cc3[N+](=O)[O-])sc2C)cc1	FMDV inh 11µM (no result: VACV mCherry inh, LASV entry inh, VACV Venus inh)
CCOC(=O)c1c(NC(=S)N2CCN(C)CC2)sc(C)c1-c1ccccc1	LASV entry inh 8.9µM, MARV entry inh inconclusive
Cc1ccc(C(C)C)c(OCC(=O)Nc2cc(-c3nc4ccccc4[nH]3)ccc2C)c1	LASV entry inh inconclusive, MARV entry inh inconclusive, FMDV inh inconclusive
c1ccc(Nc2nc(N3CCNCC3)nc(N3CCOCC3)n2)cc1	LASV entry inh 8.9µM, MARV entry inh 11µM
CCCCS(=O)(=O)c1oc(-c2ccc(F)cc2)nc1S(=O)(=O)c1ccccc1	LASV entry inh inconclusive, MARV entry inh inconclusive, FMDV inh 31.6µM
CCn1cc(C(=O)NCCc2ccc(OC)c(OC)c2)c(=O)c2cc(S(=O)(=O)N(C)C3CCCCC3)ccc21	VACV mCherry inh inconclusive, LASV entry inh inconclusive, VACV Venus inh inconclusive, MARV entry inh 11.2µM
CC1=C([N+](=O)[O-])C(c2ccccc2Cl)NC(=O)N1C (configuration not stated)	none
COc1ccc(CN2CCCC(c3nc(-c4ccncc4)ncc3-c3ccccc3)C2)cc1OC (configuration not stated)	none (no result: LASV entry inh, MARV entry inh)
CO/N=C1\CN(c2nc3c(cc2F)c(=O)c(C(=O)O)cn3C2CC2)CC1CN (configuration not stated)	none (no result: LASV entry inh, MARV entry inh)
CC(=O)C(=Cc1ccc(-c2ccccc2)cc1)C(=O)c1ccccc1	FMDV inh 22.4µM (no result: LASV entry inh, MARV entry inh)
C=C1C(=O)O[C@H]2[C@H]1[C@H](OC(=O)CC(=O)O[C@@H]1C[C@@H](C)[C@@H]3C=CC(=O)[C@@]3(C)[C@H]3OC(=O)C(=C)[C@H]13)C[C@@H](C)[C@H]1C=CC(=O)[C@]12C	VACV mCherry inh inconclusive (no result: LASV entry inh, MARV entry inh)
CC1CCN(C(=O)CN2C(=O)NC(c3ccccc3)(c3ccccc3)C2=O)CC1	none (no result: VACV mCherry inh, LASV entry inh, VACV Venus inh, MARV entry inh)
COc1ccc2oc3cc(C)[n+]([O-])c(-c4ccc(C)cc4)c3c2c1	LASV entry inh inconclusive, MARV entry inh inconclusive, FMDV inh 25.1µM
O=C(NN/C(=N/S(=O)(=O)c1ccc(Cl)cc1)c1ccccc1)c1ccc(O)cc1	LASV entry inh inconclusive, MARV entry inh 20µM
O=[N+]([O-])c1ccc(S(=O)(=O)CC(CN2CCCCC2)N2CCCCC2)cc1 (configuration not stated)	LASV entry inh 5.17µM, MARV entry inh 4.61µM, FMDV inh 17.8µM (no result: VACV mCherry inh, VACV Venus inh)
Cc1cc(N2CCN(C(=O)Oc3ccc([N+](=O)[O-])cc3)CC2)c2ccccc2n1	FMDV inh 25.1µM (no result: LASV entry inh, MARV entry inh)
Cc1ccc(NC(=O)C2CCN(S(=O)(=O)c3c(C)noc3/C=C/c3ccco3)CC2)nc1	LASV entry inh inconclusive, MARV entry inh inconclusive, FMDV inh 35.5µM
COc1ccc(CN(C)CC2CCCN(CCc3ccccc3C)C2)cc1O (configuration not stated)	LASV entry inh inconclusive, MARV entry inh 8.91µM
CCn1cc([N+](=O)[O-])c(C(=O)N2N=C(c3ccc4ccccc4c3)CC2c2cc(Br)ccc2O)n1 (configuration not stated)	VACV mCherry inh 14.1µM, LASV entry inh inconclusive, VACV Venus inh inconclusive, MARV entry inh inconclusive
CCCCCCCCn1sccc1=O	FMDV inh 28µM (no result: LASV entry inh, MARV entry inh)
Cc1c(C(=O)N2CCCC2)c(S(=O)(=O)Nc2ccccc2)c(C)n1C	LASV entry inh inconclusive, MARV entry inh inconclusive
CCc1nc2ccccc2nc1N1CCN(S(=O)(=O)c2ccc(Cl)cc2)CC1	LASV entry inh inconclusive, MARV entry inh 11.2µM, FMDV inh inconclusive
Cc1ccccc1NC(=O)c1cccc(S(=O)(=O)Nc2cccc(C(=O)O)c2)c1	none
Cc1nn2c(=O)cc(COC(=O)c3cccc(NC(=O)CCc4ccccc4)c3)nc2s1	none (no result: MARV entry inh)
CCOC(=O)[C@]12Cc3c(cc(OC)c(OC)c3OC)[C@H]1N(C1CCCCC1)C(=O)c1ccccc12	VACV mCherry inh inconclusive, VACV Venus inh inconclusive, FMDV inh 8.9µM (no result: LASV entry inh, MARV entry inh)
COCCN(C(=O)c1ccc(N(C)S(=O)(=O)c2ccc(C)cc2)cc1)c1c(N)n(CC(C)C)c(=O)[nH]c1=O	none (no result: VACV mCherry inh, LASV entry inh, VACV Venus inh, MARV entry inh)
COC(=O)Cc1ccc(NC(=S)N2CCN(c3ccc(F)cc3)CC2)cc1	none
O=C(OCc1cc(=O)n2nc(C3CC3)sc2n1)c1ccc(NC(=O)c2ccccc2Cl)cc1	VACV mCherry inh inconclusive, LASV entry inh inconclusive, FMDV inh 20µM (no result: MARV entry inh)
COc1ccccc1NC(=O)CSc1ccc(-c2ccccn2)nn1	VACV mCherry inh 14.1µM, LASV entry inh inconclusive, VACV Venus inh inconclusive, MARV entry inh inconclusive
COc1ccc(CCC(=O)NO)cc1	none (no result: LASV entry inh, MARV entry inh, FMDV inh)
COCCn1c(C)cc(C(=O)CSc2nc3ccccc3s2)c1C	VACV mCherry inh inconclusive, LASV entry inh inconclusive, MARV entry inh inconclusive, FMDV inh 16µM
COc1ccc2[nH]c3c(c2c1)CCN1C(=O)C(CC(=O)NCCN2CCOCC2)C[C@H](C(=O)N(C(C)C)C(C)C)[C@@]31C (some centres not stated)	VACV Venus inh inconclusive (no result: LASV entry inh, MARV entry inh)
Cc1ccc(S(=O)(=O)/C(=C/Cl)NC(=O)c2ccccc2)cc1	VACV mCherry inh inconclusive, LASV entry inh 7.31µM, VACV Venus inh inconclusive, MARV entry inh 7.08µM, FMDV inh 14.1µM
c1ccc(Nc2nc(-c3ccccc3)nc3ccccc23)cc1	none (no result: VACV mCherry inh, LASV entry inh, VACV Venus inh, MARV entry inh)
Cc1ccc(C)c(SCC(=O)NCC(c2ccco2)N2CCCCC2)c1 (configuration not stated)	LASV entry inh inconclusive, MARV entry inh 13µM
CCC1CCCCN1CCCNC(=O)CN1C(=O)COc2ccccc21 (configuration not stated)	none (no result: LASV entry inh, MARV entry inh)
O=C(Nc1nccs1)[C@@H]1CC=C[C@@H]2CCN(C3CCCCC3)C(=O)[C@@H]21	none (no result: LASV entry inh, MARV entry inh, FMDV inh)
CC(=O)N1CCCC(c2cc(C(=O)Nc3ccccc3)no2)C1 (configuration not stated)	FMDV inh 35.5µM (no result: LASV entry inh, MARV entry inh)
Cc1ccc(S(=O)(=O)Cc2cc(F)c([N+](=O)[O-])cc2[N+](=O)[O-])cc1	VACV mCherry inh 2.8µM, VACV Venus inh inconclusive, MARV entry inh inconclusive
Nc1nn2cc(-c3ccc(Br)cc3)nc2c2ccccc12	none (no result: VACV mCherry inh, LASV entry inh, VACV Venus inh, MARV entry inh)
COc1ccc(/C=C2\CCC(C3CCCC3)C2=O)cc1 (configuration not stated)	LASV entry inh inconclusive, MARV entry inh inconclusive
Cc1ccc(C)c(-n2nnc(-c3nc(-c4ccccc4C)no3)c2C)c1	none (no result: MARV entry inh)
CC(=O)Nc1ccc(NC(=O)COC(=O)c2ccccc2OCc2cccc(Br)c2)cc1	none (no result: LASV entry inh, MARV entry inh, FMDV inh)
O=C(CCCCC(=O)NN=Cc1ccccc1O)NN=Cc1ccccc1O	VACV mCherry inh 3.16µM, LASV entry inh inconclusive, MARV entry inh inconclusive
CC(C)(C)c1ccc(C(=O)NCCOc2ccccc2)cc1	LASV entry inh inconclusive, MARV entry inh 1.6µM, FMDV inh 20µM

Screening results: PubChem BioAssay, National Center for Advancing Translational Sciences (NCATS)
